The values below come from PubChem BioAssay.

The nature of assay [1]: Her2 expression decrease, cell viability multiplex – SKBR3 breast tumor cells, AlphaScreen, ATP viability, primary screen (AID 461;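 active means Her2 level under about 52% in both replicate screens, with viability over 70% of control, limit read from the data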;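 on Her2 level: lower value means less Her2 protein in the cells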;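 on viability: percent of carrier control wells set as 100% viability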). To be noted: SKBR3 Her2 protein level, 18-24 h, measured here: SKBR3 viability, ATP luminescence, at 10 µM. (In general: Alpha assays give light when donor and acceptor beads are brought close together.)
Assay [2] deals with Receptor tyrosine-protein kinase erbB-2 (Homo sapiens) (UniProt P04626). Described as above. To be noted: 18-24 h, at 10 µM, stronger effect = lower value.
Assay [3] can be described thus: reduced viability of SK-BR-3 breast cancer cells – cell-based, 24 h, human, pilot screen (AID 572;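 active means viability at or below 10% of carrier control in both of two separate runs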;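 further: compound exposure lasted between 18 and 24 h rather than exactly 24 h; 100% = carrier-treated control wells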). The settings on record: SK-BR-3 viability, CellTiter-Glo luminescence, at 10 µM, stronger effect = lower value.
Assay [4] in a line: HUVEC growth inhibition – cell-based, human, primary screen (AID 575;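 active means viability at or below 30% in both replicate assays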;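 further: 100% = median of untreated cell wells with 0.1% DMSO on each plate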). To be noted: HUVEC proliferation, CellTiter-Glo luminescence, 72 h; at 10 µM; stronger effect = lower value. A general note: Cellular ATP, detected with luciferase, serves as a proxy for viable cell number.
Assay [5] in a line: H69AR cell proliferation blockers – human, duplicate replicates, primary screen (AID 580;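 active means viability at or under a set limit in both replicates, limit being median viability minus 3 SD, cut at about 48% in these data, passing the limit was not always enough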;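 further: 100% = mean luminescence of untreated wells and 0% = no signal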). The settings on record: H69AR lung tumor cells viability, ATP luminescence, 72 h; at 10 µM; stronger effect = lower value.
The nature of assay [6]: MRP1 drug-resistance reversers in H69AR cells – cell-based, doxorubicin co-treatment, pilot screen (AID 601;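 active means viability loss from added drug above about 55%, and viability with drug at most 40%, in both replicates, limit read from the data, passing the limit was not always enough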). The settings on record: CellTiter-Glo, 72 h, at 10 µM; for differential viability (reversal): stronger effect = higher value.
Assay [7] can be described thus: yeast transport mutant growth inhibition pilot in 384-well plates, post-Golgi transport modulator project (AID 636; in the data active means inhibition above about 31%). To be noted: absorbance 615 nm, about 18 h, stronger effect = higher value.
The nature of assay [8]: growth suppression of yeast trafficking mutant, preliminary HTS, modulators of trafficking downstream of Golgi apparatus project, 1536-format plate, OD 615 nm (AID 637). To be noted: yeast transport mutant growth, absorbance 615 nm, 18 h; stronger effect = higher value.
Assay [9] in a line: S. cerevisiae growth inhibition in permissive medium (OD615), pilot counter-assay for S. cerevisiae lifespan shortening project, permissive growth control (AID 705;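 active means growth inhibition above 25% in both replicates, a cutoff set 3 SD above the mean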). To be noted: OD615, 24 h, at 10 µM, stronger effect = higher value.
Assay [10] in a line: S. cerevisiae growth inhibition in restrictive medium, OD615, pilot screen, restrictive growth control, yeast lifespan reduction project (AID 706;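 active means growth inhibition above a set limit, 3 SD over mean compound inhibition, in both replicates, cut at about 43% in these data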;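 further: modified DeaD lifespan yeast strain shifted to restrictive glucose medium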). To be noted: OD615, 48 h, at 10 µM, stronger effect = higher value.
The nature of assay [11]: doxorubicin toxicity protection in MRP-1 cells – H69AR cells, CellTiter-Glo, duplicate, MRP-1 activator project, pilot screen (AID 807;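 active means viability increase at or above a cutoff of the median across tested compounds plus 3 SD, cut at about 8.5% in these data, passing the limit was not always enough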;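 further: compound pretreatment 18-22 h then 72 h combined with doxorubicin; 0% = doxorubicin alone and 100% = vehicle without doxorubicin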). To be noted: H69AR viability with doxorubicin, CellTiter-Glo luminescence; at 10 µM; stronger effect = higher value.
Assay [12] is described as follows: viability of HCT116 without oncogenic beta-catenin – human colon tumor cells, pilot screen (AID 823;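 active means cell viability at or below a set limit in both duplicate runs, the limit being the all-compound median minus 4 SD, cut at about 23% in these data, passing the limit was not always enough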;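 further: 0% = wells killed by 20 µM Hyamine and 100% = untreated DMSO cell wells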). To be noted: HCT116 beta-catenin knockout viability, CellTiter-Glo, 60 h; at 10 µM; stronger effect = lower value.
A short description of assay [13]: viability of PTEN-null HCT116 cells – cell-based, HCT116 clonal line, CellTiter-Glo, pilot screen (AID 824;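 active means viability at or below 27.92% in each of two runs, the all-compound median minus 4 SD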;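 further: 0% = 20 µM Hyamine control and 100% = vehicle cell control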). To be noted: HCT116 PTEN-deleted viability, 60 h, at 10 µM, stronger effect = lower value.
Assay [14] in a line: RAM pathway blockade in budding yeast – dse1pr::URA3 reporter, 5-FOA selection, pilot screen (AID 869;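 active means inhibition over a set limit, the all-compound mean plus 3 SD, in both replicate runs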;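 further: 0% = DMSO wells with no growth and 100% = 10 µM 1-NA-PP1 with full growth; RAM network block rescues cells from 5-FOA so hits raise OD615 growth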). To be noted: S. cerevisiae dse1pr::URA3 5-FOA growth, OD615, 2 d; at 10 µM; stronger effect = higher value; strain carries analog-sensitive mutant Cbk1 kinase.
Assay [15] in a line: RAM signaling pathway blockade in yeast – S. cerevisiae, Pdr1DBD-CYC8 efflux-inhibited sensitized strain, primary screen (AID 1298;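 active means RAM network inhibition above 8.4% in each of two replicates, 3 SD over the compound average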;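 further: 0% = DMSO untreated cells without growth and 100% = 10 µM 1-NA-PP1 full growth; higher means more yeast growth rescued from 5-FOA killing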). The settings on record: S. cerevisiae cbk1-as DSE1-URA3 strain, 5-FOA growth OD615, 2 d; at 50 µM; stronger effect = higher value.
Where [16] appears, read: H69AR cells + 2 uM doxorubicin, measured here: viability with 2 uM doxorubicin, stronger effect = lower value.
Where [17] appears, read: H69AR cells, compound alone cytotoxicity.

Results filed as inconclusive are left out. The source made the active and inactive calls. Unless noted, no stated cut-off is given here; in the data, active means inhibition above about 30%; inactive means the rest.

Sequence of Receptor tyrosine-protein kinase erbB-2 (Homo sapiens) (P04626 whole entry, looked up): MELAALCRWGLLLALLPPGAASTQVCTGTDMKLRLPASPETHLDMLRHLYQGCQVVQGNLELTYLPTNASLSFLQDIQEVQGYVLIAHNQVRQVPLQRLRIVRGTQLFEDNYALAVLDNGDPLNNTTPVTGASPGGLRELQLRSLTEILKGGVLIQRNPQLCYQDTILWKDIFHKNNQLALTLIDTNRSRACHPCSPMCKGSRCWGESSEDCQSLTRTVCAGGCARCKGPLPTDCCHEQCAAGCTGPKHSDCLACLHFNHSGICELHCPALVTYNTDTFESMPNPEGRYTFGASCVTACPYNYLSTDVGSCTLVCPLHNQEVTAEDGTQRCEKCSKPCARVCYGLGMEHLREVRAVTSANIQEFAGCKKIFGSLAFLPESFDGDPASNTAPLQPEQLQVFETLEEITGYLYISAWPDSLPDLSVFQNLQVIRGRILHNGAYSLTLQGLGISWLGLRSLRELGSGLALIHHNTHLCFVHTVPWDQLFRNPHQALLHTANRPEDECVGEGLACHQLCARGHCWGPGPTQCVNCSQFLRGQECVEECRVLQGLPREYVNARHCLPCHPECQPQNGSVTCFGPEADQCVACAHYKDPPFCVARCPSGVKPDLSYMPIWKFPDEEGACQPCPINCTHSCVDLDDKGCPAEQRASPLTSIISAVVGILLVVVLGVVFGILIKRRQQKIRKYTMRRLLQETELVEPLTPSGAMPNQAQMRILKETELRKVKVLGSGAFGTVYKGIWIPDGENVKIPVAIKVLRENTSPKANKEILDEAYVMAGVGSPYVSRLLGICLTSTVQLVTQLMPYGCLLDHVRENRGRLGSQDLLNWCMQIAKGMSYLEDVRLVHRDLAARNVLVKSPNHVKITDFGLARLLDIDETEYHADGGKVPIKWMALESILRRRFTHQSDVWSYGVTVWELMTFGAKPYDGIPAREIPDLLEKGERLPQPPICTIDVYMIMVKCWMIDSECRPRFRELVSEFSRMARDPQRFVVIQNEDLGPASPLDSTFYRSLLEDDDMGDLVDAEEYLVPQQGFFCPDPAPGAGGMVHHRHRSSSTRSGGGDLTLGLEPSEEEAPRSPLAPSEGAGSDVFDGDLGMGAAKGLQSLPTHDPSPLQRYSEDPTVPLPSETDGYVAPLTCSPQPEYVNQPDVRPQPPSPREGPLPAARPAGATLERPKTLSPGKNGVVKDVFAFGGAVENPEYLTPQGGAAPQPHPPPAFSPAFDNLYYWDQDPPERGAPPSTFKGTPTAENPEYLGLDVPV

For `COc1ccc(NC(=O)C2CCCN2S(=O)(=O)c2cccc3cccnc23)c(OC)c1` (stereo not given), the viability (in general, a read-out of living cells in per cent, often relative to untreated cells) in assay [1] is 96%; in assay [3], 96% (inactive); in assay [4], 90.5% (inactive); in assay [5], 95% (inactive); in assay [6] (setting [16]), 95.9%; in assay [6] (setting [17]) it was 95%. Besides, the viability in assay [12] is 91.6% (inactive); in assay [13] it was 84.3% (inactive). In addition, the Her2 level in assay [2] is 106% (inactive). For the same compound, the differential viability (reversal) in assay [6] (H69AR cells + 2 uM doxorubicin) was -0.87% (inactive). Further, the inhibition (usually the change of the read-out against control, counted positive when it falls) in assay [7] was 91.4% (active); in assay [8], 84.7% (active); in assay [14], 0.91% (inactive). In addition, the figures for the growth inhibition in [9] and in assay [10] were 98.5% (active) and 95.7% (active), respectively. Also, in assay [11], the viability increase is -2.76% (inactive). In assay [15], the RAM network inhibition is -1.73% (inactive).

With `CC1=C(C(=O)Nc2ccccc2)C(c2ccccn2)n2nc(CCCO)nc2N1` (stereo not given), the viability is 94.5% in assay [1]; 94.5% (inactive) in assay [3]; 101% (inactive) in assay [4]; 95.6% (inactive) in assay [5]; 94.1% in [6] (setting [16]); 95.6% in assay [6] (setting [17]). The viability in assay [12] is 96.3% (inactive); in [13], 92.9% (inactive). In addition, the Her2 level in assay [2] is 105% (inactive). Besides, the differential viability (reversal) in [6] (H69AR cells + 2 uM doxorubicin) is 1.47% (inactive). The inhibition in assay [7] is -5.73% (inactive); in assay [8], -3.33% (inactive); in assay [14], 1.56% (inactive). In addition, the growth inhibition in assay [9] is -14.1% (inactive); in assay [10], -8.68% (inactive). Further, in [11], the viability increase was -0.39% (inactive). In addition, the RAM network inhibition in [15] was 5.48% (inactive).

Regarding `COc1ccc(CNc2oc(-c3ccccc3)nc2C#N)cc1`, the viability was 88.5% in assay [1]; 88.5% (inactive) in [3]; 69.7% (inactive) in assay [4]; 103% (inactive) in [5]; 102% in assay [6] (setting [16]); 103% in assay [6] (setting [17]). Moreover, the figures for the viability in [12] and in assay [13] were 98.8% (inactive) and 98.6% (inactive), respectively. Further, the Her2 level in assay [2] is 83.5% (inactive). Further, in assay [6] (H69AR cells + 2 uM doxorubicin), the differential viability (reversal) was 0.495% (inactive). The values for the inhibition in assay [7], in [8] and in assay [14] were 4.27% (inactive), -4.92% (inactive) and 0.335% (inactive), respectively. Moreover, the growth inhibition is 0.305% (inactive) in [9] and 12.3% (inactive) in [10]. In [11], the viability increase was 2.09% (inactive). In assay [15], the RAM network inhibition was 4.07% (inactive).

As for `O=C(NCc1cccs1)C(Cc1ccccc1)n1cccc1` (stereo not given), the viability in assay [1] was 114%; in assay [3], 114% (inactive); in [4] it was 106% (inactive); in [5], 94.6% (inactive); in assay [6] (setting [16]) it was 86%; in assay [6] (setting [17]), 94.6%. Besides, the figures for the viability in assay [12] and in [13] were 92.6% (inactive) and 89.9% (inactive), respectively. In assay [2], the Her2 level is 110% (inactive). Moreover, the differential viability (reversal) in assay [6] (H69AR cells + 2 uM doxorubicin) was 8.57% (inactive). The inhibition in assay [7] was -1.67% (inactive); in assay [8] it was -5.67% (inactive); in assay [14], 3.21% (inactive). Further, the growth inhibition in assay [9] is 3.97% (inactive); in assay [10], -4.98% (inactive). Also, the viability increase in assay [11] is 0.04% (inactive). Besides, the RAM network inhibition in assay [15] is 3.72% (inactive).

As for `Cc1ccnc2c(N3C(=O)C4C5C=CC(C5)C4(C)C3=O)cccc12` (stereo not given), the viability in assay [1] is 98%; in assay [3], 98% (inactive); in [4] it was 105% (inactive); in assay [5], 92.9% (inactive); in [6] (setting [16]), 91.4%; in assay [6] (setting [17]) it was 92.9%. Moreover, the values for the viability in assay [12] and in assay [13] were 93.3% (inactive) and 95.5% (inactive), respectively. The Her2 level in assay [2] is 102% (inactive). In assay [6] (H69AR cells + 2 uM doxorubicin), the differential viability (reversal) was 1.47% (inactive). Besides, the results for the inhibition in assay [7], in [8] and in assay [14] were -3.47% (inactive), -5.5% (inactive) and 1.86% (inactive), respectively. Moreover, the growth inhibition is -20.2% (inactive) in assay [9] and -11.7% (inactive) in [10]. In addition, the viability increase in assay [11] is -0.94% (inactive). Moreover, the RAM network inhibition in assay [15] is -1.63% (inactive).
